Sampled rows, rich in hits. Any-hit rate of the full collection: about 5.4%.
M18AAP inhibitor = blocks P. falciparum M18 aspartyl aminopeptidase; recombinant PfM18AAP, H-Glu-NHMec fluorogenic cleavage; AID 1822; inhibition, % at 7.35 µM; 290,000 compounds, 1.2% hits;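 active = inhibition above the campaign mean inhibition over all tested compounds plus 3 SD, cut at about 28% in these data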;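 note: 0% = plate median of test compound wells and 100% = 2 mM ZnCl2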
SMARCA2 activ = increases SMARCA2 function in MMTV reporter cells. MG213 cells, MMTV-luciferase reporter, dexamethasone, overnight. activation, % at 9.1 µM. 370,000 compounds, 1% hits. AID 652017; in the data active = activation above about 7.8%;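 note: 0% = vehicle wells and 100% = reference activator wells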
ALR H2O2 inh = blocks human ALR sulfhydryl oxidase activity | P55789 | 290,000 compounds, 3.8% hits | purified ALR, DTT oxidation, H2O2 HRP-luminol luminescence | inhibition, % (test concentration not listed);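 active = mean replicate inhibition above about 79%, with every replicate also reaching it, limit read from the data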
Target sequence (P55789 whole entry, looked up): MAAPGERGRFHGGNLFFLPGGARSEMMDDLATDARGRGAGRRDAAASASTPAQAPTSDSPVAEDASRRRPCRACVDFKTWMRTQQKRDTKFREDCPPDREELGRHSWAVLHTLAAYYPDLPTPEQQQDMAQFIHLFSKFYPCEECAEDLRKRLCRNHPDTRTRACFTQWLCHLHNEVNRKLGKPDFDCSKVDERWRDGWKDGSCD
GASC-1 inh = inhibitors of human GASC-1 (JMJD2C) demethylase; Q9H3R0; GST-JMJD2C(1-420) H3K9me3 demethylation, DELFIA europium; inhibition, % at 2.35 µM; 330,000 compounds, 0.069% hits;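 active = more than half of a compound's replicate wells show inhibition beyond 50%, single wells judged on their own value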;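 note: signal counts dimethyl H3K9 product captured on neutravidin plate; 0% = median of DMSO wells and 100% = 0.3 times that DMSO median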
Target sequence (Q9H3R0 1-420 limits assumed): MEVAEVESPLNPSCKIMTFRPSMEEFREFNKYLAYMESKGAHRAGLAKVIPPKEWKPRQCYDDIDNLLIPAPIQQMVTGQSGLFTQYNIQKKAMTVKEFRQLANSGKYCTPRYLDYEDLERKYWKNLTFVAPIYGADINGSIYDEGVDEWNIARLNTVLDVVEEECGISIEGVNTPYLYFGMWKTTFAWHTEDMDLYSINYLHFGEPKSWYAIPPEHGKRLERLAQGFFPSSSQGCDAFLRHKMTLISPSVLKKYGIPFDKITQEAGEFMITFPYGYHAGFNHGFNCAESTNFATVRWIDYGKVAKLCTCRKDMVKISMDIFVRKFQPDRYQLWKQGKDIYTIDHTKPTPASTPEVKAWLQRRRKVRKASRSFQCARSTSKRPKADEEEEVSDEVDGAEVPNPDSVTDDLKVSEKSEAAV
Exocytosis inh = blocks lytic granule exocytosis | TALL-104 LAMP-1 surface exposure, flow cytometry; cells stimulated with thapsigargin and PMA | inhibition, % at 10 µM | 360,000 compounds, 0.66% hits;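 active = inhibition above about 55%, limit read from the data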
MIN6 prolif = inducers of beta-cell replication in MIN6 cells; MIN6 cells proliferation, ATPlite luminescence, 48 h; cells starved in 0.2% serum; 100% = growth in 10% serum; proliferation, % at 10 µM; 330,000 compounds, 0.29% hits; AID 2380;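 active = compounds whose signal lies at least 3.5 SD above the mean of all wells on their plate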;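 note: 0% = DMSO-treated cells in low-serum medium and 100% = 10% serum control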
SMARCA2 act conf = confirmation of SMARCA2 (BRM) function activators; 3,500 compounds, 30% hits; AID 652260; shares compounds with SMARCA2 activ; activation, % at 9.1 µM; MG213 cells, MMTV-luciferase with dexamethasone, luminescence, overnight; MG213 cells expressing E1A, Rb sequestered; DMSO wells 0%, reference activator 100%;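 active = activation above its plate's cutoff, the mean activation of tested wells plus 3 SD, cut at about 7.9% in these data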
GAL4-VP16 Luc = GAL4-VP16 reporter activation counter-screen | shares compounds with SMARCA2 activ | HEK293 GAL4-VP16 pG5luc reporter, luciferase luminescence; scaled: DMSO wells 0%, SAHA wells 100% | activation, % at 9.1 µM | 3,500 compounds, 41% hits | AID 686939;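 active = activation above the solvent-only control well mean plus 3 SD, averaged across control plates, cut at about 5.2% in these data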
Starred values were filed as active, the others as inactive; ? = inconclusive; nt = no result shown.

SMILES	M18AAP inhibitor	SMARCA2 activ	ALR H2O2 inh	GASC-1 inh	Exocytosis inh	MIN6 prolif	SMARCA2 act conf	GAL4-VP16 Luc
CCOCCCNc1ccc(-c2ccccc2)nn1	-12	12*	-35	17	-4	-4	10*	6.1*
Cc1ccccc1C(=O)N1CCN(c2ccc(NC(=O)c3ccc([N+](=O)[O-])o3)cc2)CC1	-5	13*	-212	4	1	-4	-4	3
CNC(=O)CN1C(=O)CSc2ncccc21	-2	-2	-36	-6	2	-1	nt	nt
COc1cc(OC)c(N(C)S(=O)(=O)c2cccc(C(=O)Nc3nc(C)cs3)c2)cc1Cl	nt	0	nt	nt	0	-5	nt	nt
CC(C)(C(=O)c1ccccc1)/[N+]([O-])=C/c1ccc(F)cc1	9	9.8*	-6	3	-2	-1	-1	-1
O=C(C1CCN(c2cncnc2)CC1)N1CCOCC1	nt	-2	nt	nt	nt	nt	nt	nt
O=C(NC1CCCCCCC1)c1ccc2c(c1)OCO2	2	6	3	-14	-4	0	nt	nt
COc1ccc(Cc2c(O)nc(SCC(=O)N3CCCCCC3)[nH]c2=O)cc1	0	-1	57	?	-2	0	nt	nt
Cc1ccccc1-n1c(C)nnc1SCC(=O)NNC(=O)c1ccccc1	-6	8.0*	5	-3	-6	-2	5	1
COc1cccc(-c2noc(-c3cccs3)n2)c1	-1	9.5*	nt	-2	-3	-1	8.0*	13*
O=C(Nc1ccc2c(c1)OCO2)c1cccs1	1	10*	-13	2	0	-2	12*	9.6*
Cc1ccccc1N=C/C=C1/C=C(c2ccccc2)OC(C)(C)O1	-5	-3	-5	-4	-1	-3	nt	nt
O=C(/C=C\Nc1ccc2c(c1)OCO2)c1cccs1	-7	10*	96*	18	1	-3	9.8*	5
Oc1ccccc1C=Nc1ccccc1-c1nc2ccccc2[nH]1	5	8.3*	34	6	-2	-3	5	11*
CCCS(=O)(=O)NC(=O)C1(C)CCCN(C(=O)c2ccccc2C(F)(F)F)C1 (stereo unspecified)	nt	8.1*	nt	nt	5	nt	2	2
Cc1ccc(C(=O)Nc2nc3ccccc3c(=O)s2)cc1	31*	17*	2	3	18	-4	7	6.3*
O=C(NCc1c(F)cccc1F)C1C2C=CC3(CN(Cc4ccccc4)C(=O)C13)O2 (stereo unspecified)	nt	-5	nt	nt	nt	nt	nt	nt
COc1ccc(OCCN2CCC(C(=O)NC(c3ccc(F)cc3)c3ccc4ccccc4n3)CC2)cc1 (stereo unspecified)	nt	9.6*	nt	nt	12	nt	-4	-1
CC(C)(C)OC(=O)N1CCC(CNC(=O)c2ccccc2)CC1	2	8.8*	nt	-10	-4	1	-1	1
COc1ccccc1NC(=S)N(CCCN(C)C)Cc1cc2cc3c(cc2[nH]c1=O)OCO3	11	8.0*	-22	4	1	-3	-1	0
CCOC(=O)N1CCN(c2c(N3CCC(N4CCCCC4)CC3)c(=O)c2=O)CC1	-3	8.0*	-2	10	-1	-2	0	2
Nc1[nH]c(C(=O)c2ccccc2)c(-c2cccc3ccccc23)c1C(=O)NCc1ccc(Cl)cc1Cl	nt	2	nt	nt	nt	nt	nt	nt
Cc1cc(C)c(NC(=O)CSc2nc3c(c(=O)n2C)SC(C)C3)c(C)c1 (stereo unspecified)	-10	-3	-9	0	0	-3	nt	nt
CCCCOCC1CN(Cc2ccccc2OC)S(=O)(=O)c2cc(Cl)ccc2O1 (stereo unspecified)	nt	-4	nt	nt	nt	nt	nt	nt
CCOC(=O)c1c(NC(C)=O)sc2c(OC)cccc12	-4	-1	nt	10	-2	1	nt	nt
SMILES	M18AAP inhibitor	SMARCA2 activ	ALR H2O2 inh	GASC-1 inh	Exocytosis inh	MIN6 prolif	SMARCA2 act conf	GAL4-VP16 Luc
O=c1[nH]c2ccccc2nc1-c1cccs1	-2	8.2*	-2	2	1	1	8.6*	4
COc1ccc(CCNC(=O)CCn2c(=O)c3cccn3c3cccnc32)cc1OC	-1	12*	-7	16	-4	9	7.9*	1
Cc1noc(C)c1CSc1ccc(Br)cc1	0	-3	-21	?	1	-3	nt	nt
COc1cccc(-c2nnc(SCC(=O)Nc3ccc(Oc4ccccc4)cc3)n2Cc2ccco2)c1	nt	-6	nt	nt	nt	nt	nt	nt
CC(=O)Nc1cccc(-c2cccc3nccn23)c1	nt	11*	nt	nt	-7	nt	8.9*	7.7*
CCOC(=O)N1CCN(C(=O)C[C@H]2C(=O)N(Cc3ccc(OC)cc3)C3=CCCCC[C@@]32C(=O)OC)CC1	nt	-2	nt	nt	nt	nt	nt	nt
CCc1nnc(N/N=C\c2ccc(OC(C)=O)c(OC)c2)n1N	18	8.6*	43	5	-1	-3	-2	2
CN1C(=O)c2cc(NC(=O)c3ccccc3)ccc2OC[C@H]2O[C@@H](CC(=O)NCC3CC3)CC[C@@H]21	nt	-1	nt	nt	nt	nt	nt	nt
COC(=O)[C@]12C=CCN1[C@H](c1ccc(Cl)cc1)c1c(c3ccccc3n1S(=O)(=O)c1ccc(C)cc1)C2	nt	-1	nt	nt	nt	nt	nt	nt
CN(C)c1ccc(NC(=O)NC2CCCCN(Cc3cccc(Cl)c3)C2=O)cc1 (stereo unspecified)	nt	-1	nt	nt	nt	nt	nt	nt
O=C1NC(=Nc2ccccc2)S/C1=C\c1cccs1	-7	13*	3	5	-3	-3	15*	6.8*
CCN(CC)CCC(=O)Nc1cccc2c1C(=O)c1ccccc1C2=O	0	33*	-11	13	56*	-4	95*	4
COC(=O)C12CCCN1C1C(=O)N(Cc3ccc(C(N)=O)cc3)CC1C2 (stereo unspecified)	nt	-1	nt	nt	nt	nt	nt	nt
COc1ccc(C2CC(=O)c3ccccc3O2)cc1 (stereo unspecified)	2	8.6*	-9	-6	-1	-4	8	3
Nc1cc2sc(-c3ccc(C(=O)O)cc3)nc2cc1Cl	-6	2	-21	0	-3	-3	nt	nt
Cc1noc(/C=C/Nc2ccc(F)cc2F)c1[N+](=O)[O-]	-2	8.0*	2	-16	-5	1	7	10*
CCOc1cc(/C=C2\C(=N)N3N=CSC3=NC2=O)ccc1OS(=O)(=O)c1ccccc1	24	-1	54	1	2	-4	nt	nt
CCc1ccc(/C=N/Nc2ncnc3nc[nH]c23)cc1	1	8.3*	81*	10	9	-4	6	13*
CCn1c(Cc2cccs2)nnc1SCC(=O)c1ccc(Cl)cc1	nt	5	nt	nt	nt	nt	nt	nt
COc1ccc(-c2c(Cc3ccccc3)nc(NC(=O)c3ccccc3)n2Cc2ccc(OC)cc2OC)cc1	nt	-2	nt	nt	nt	nt	nt	nt
O=C(NNCc1ccccc1)c1ccccn1	nt	15*	nt	nt	-8	nt	4	16*
